For 40 molecules, growth results are on record in PubChem BioAssay (NCI).

About 83,000 compounds went through this panel and 20% of them were active in at least one assay; those are over-represented in the sample as a whole.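 Percent growth is the endpoint: 0 to 100 indicates growth inhibition (40 means 60% inhibition), 0 means no net growth, and negative values indicate cell death.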 Active and inactive are the calls of the source.

For the experiment, the system named is OVCAR-5 ovarian. As to the kind of experiment: NCI-60 one-dose screen, 48 h (100 = growth as untreated, 0 = no growth, -100 = all killed). The note with it: 10 µM unless noted. The procedure: Growth inhibition of the OVCAR-5 human tumor cell line is measured as a screen for anti-cancer activity. Cells are grown in 96 well plates and exposed to the test compound for 48 hours. Compounds are tested at a single concentration, which is 10^-5 M for most compounds. The reported endpoint is percent growth (GI% or GIPRCNT), where numbers from 0 - 100% represent growth inhibition, and numbers from -100% - 0 represent cell death. For example, a value of 40 represents 60% growth inhibition. A value of 0 means no net growth occurred over the course of the experiment. A value of -40 indicates 40% of cells at the beginning of the experiment died by the end of the experiment. A value of -100 means all cells are dead at the end of the experiment.
NCI-60 Human Tumor Cell Lines Screen was performed using the standard one-dose NCI protocol, which is described in more detail at https://dtp.cancer.gov/discovery_development/nci-60/default.htm.
Compounds with GIPRCNT values below 10 were considered active. Activity score was based on GIPRCNT using the following formula: […]
Score is 0 for GIPRCNT values of 100 or above, 50 for GIPRCNT values of 0, and 100 for GIPRCNT values of -100.
As to `COC(=O)[C@H](CC(C)C)NC(=O)NC(=O)NC(=O)CI`, the growth is 86.9% (inactive).

Turning to `Cc1cc(NN=C(c2ccc(O)cc2)c2ccc(O)cc2)c([N+](=O)[O-])cc1[N+](=O)[O-]`, the growth was 90.1% (inactive).

`CC[C@@](C)(NC(=O)[C@H](C)NC(=O)CCNC(=O)C(C)(C)NC(=O)[C@H](C)NC(=O)[C@@H]1CCCN1C(=O)[C@@](C)(CC)NC(=O)[C@H](Cc1ccccc1)NC(=O)C1CCCN1C(=O)C(C)(C)NC(=O)C1CCCN1C(=O)C(C)(C)NC(C)=O)C(=O)NCCC(=O)N[C@@H](CC(C)C)C(=O)NC(C)(C)C(=O)NCCC(=O)N[C@@H](CC(C)C)C(=O)NC(C)(C)C(=O)NC(C)(C)C(=O)N[C@@H](CC(C)C)C(=O)NCCC(=O)NCO` (stereo not given in full): the growth is -87.6% (active).

For `CC(C)(C)c1cc(C(=O)N2CCC(C(=O)NCCN)CC2)cc(C(C)(C)C)c1`, the growth was 98.9% (inactive).

For the molecule `CC1(C)CC[C@]2(C(N)=O)CC[C@]3(C)C(=CC[C@@H]4[C@@]5(C)C/C(=C/c6cccnc6)C(=O)C(C)(C)[C@@H]5CC[C@]43C)[C@@H]2C1`, the growth is -64% [100 µM] (active).

Take `Clc1ccccc1/C=N\Nc1ccccn1`: the growth was 104% (inactive).

With `CCOC(=O)c1nc2c3ccccc3ccn2c1C(=O)OC`, the growth is 89.5% (inactive).

On to `O=C1NC(=O)c2cc([N+](=O)[O-])cc3cccc1c23`, for which the growth was 109% (inactive).

Take `COC(=O)c1cc(O)c2c(c1C(=O)OC)C[C@H]1[C@@H]3CC=C4C[C@@H](O)CC[C@]4(C)[C@H]3CC[C@]21C`: the growth was 61.4% (inactive).

Regarding `CCOC(CNC(=O)c1cccc([N+](=O)[O-])c1)OCC`, the growth was 101% (inactive).

`O=C(CSc1nc2ccc([N+](=O)[O-])cc2[nH]1)Nc1cccc(Cl)c1`: the growth was 61.4% (inactive).

For `Cn1cc(-c2nnc(-c3cn(C)c4ncc(Br)cc34)o2)c2ccccc21`, the growth was 93.4% (inactive).

For the molecule `Cc1ccc(S(=O)(=O)Oc2ccc(Br)cc2Br)cc1`, the growth was 89.5% (inactive).

As for `COc1ccc(CC(C#N)c2ccc(Cl)cc2)cc1` (stereo not given), the growth is 82.9% (inactive).

For the molecule `O=C(NNc1ccc(-c2ccccc2)nn1)c1ccccc1`, the growth was 100% (inactive).

Consider `Fc1cc2[nH]ncc2c2c3c(c(-c4cn[nH]c4C(F)(F)F)nc12)C1CCC3C1` (stereo not given), for which the growth was -7.74% (active).

Turning to `CC(C)[N+](C)(C)CC(O)COc1cccc2ccccc12` (stereo not given), the growth was 94.6% (inactive).

Take `COc1ccc(C(=O)/C=C/c2ccccn2)c(O)c1`: the growth is 96.3% (inactive).

With `COC(=O)[C@]1(C)CC[C@]2(C)CC[C@]3(C)C(=CC(=O)[C@@H]4[C@@]5(C)CCC(=O)NC(C)(C)[C@@H]5CC[C@]43C)[C@@H]2C1`, the growth was -60.8% [100 µM] (active).

Regarding `C=C(C)[C@@H]1CC[C@]2(C)[C@H](CC[C@@H]3[C@@H]([C@@](C)(O)CCC=C(C)C)CC[C@]32C)[C@@]1(C)CCC(=O)N1CCN(C)CC1`, the growth was -93.3% [100 µM] (active).

Consider `C#C[C@]1(O)CC[C@H]2[C@@H]3CC=C4c5nc(Nc6ccc(OC)cc6OC)sc5CC[C@]4(C)[C@H]3CC[C@@]21C`, for which the growth was 51.7% (inactive).

On to `CC(C)[C@H]1COC(=O)N1[C@@H]1C(=O)N([C@@H](CCC(=O)N2CCN(C3CCCC3)CC2)C(=O)N[C@@H]2CCCc3ccccc32)[C@@H]1/C=C/c1cccc(Cl)c1`, for which the growth is 105% (inactive).

As to `Cn1cc(-c2nnc(-c3cn(C)c4ncccc34)s2)c2ccccc21`, the growth was 90% (inactive).

For `CCOC(=O)CC(c1ccccc1)C(C#N)c1ccccc1` (stereo not given), the growth is 110% (inactive).

On to `O=c1cc(-c2ccccc2)oc2cc(OCc3cn(Cc4ccc(F)cc4)nn3)cc(O)c12`, for which the growth was 83.7% [100 µM] (inactive).

With `NC(=O)CC1C=CCC1` (stereo not given), the growth is 96.7% (inactive).

On to `CC(=O)CC(=O)SC1=NCCS1`, for which the growth is 117% (inactive).

For `CCOC(=O)Nc1ccc2c(c1)/C(=N\NC(=S)NC)c1ccccc1-2`, the growth was 97.8% (inactive).

Take `O=C(Nc1cc(-c2cccnc2)nc(NCCCN2CCOCC2)n1)c1cc(Br)cc(C(F)(F)F)c1`: the growth was 81.4% (inactive).

With `COc1cc(/C=C/C(=O)/C=C/c2ccc(-n3ccnc3)cc2)ccc1O`, the growth was 100% (inactive).

Regarding `CC1(C)CC[C@]2(C(=O)OC(=O)[C@]34CCC(C)(C)C[C@@H]3C3=CC[C@@H]5[C@@]6(C)CCC(=O)C(C)(C)[C@@H]6CC[C@@]5(C)[C@]3(C)CC4)CC[C@]3(C)C(=CC[C@@H]4[C@@]5(C)CCC(=O)C(C)(C)[C@@H]5CC[C@]43C)[C@H]2C1`, the growth is 98.3% [100 µM] (inactive).

Take `Cc1ccc(-c2cn(C/C=C3\C=CN(S(=O)(=O)c4ccccc4)CC3)nn2)cc1`: the growth is 120% (inactive).

With `COc1ccc(-c2cc(-c3ccccc3)nc(SCCCCCC(=O)NO)n2)cc1`, the growth is 41.4% (inactive).

As to `CCCCCCNC(=O)Nc1ncnc2c1ncn2-c1ccccc1`, the growth is 88.9% (inactive).

As for `CCCCOC(=O)c1cccc([N+](=O)[O-])c1`, the growth is 97.9% (inactive).

Regarding `O=[N+]([O-])c1cccc(/C=C/c2ccc3ccccc3n2)c1`, the growth was 130% (inactive).

As for `CCN(CC)CCCOc1ccc2c(c1)O/C(=C\c1cccc(OC)c1)C2=O`, the growth was 95.7% (inactive).

Consider `CC1(C)S[C@@H]2[C@H](NC(=O)[C@H](C(=O)O)c3cccs3)C(=O)N2[C@H]1C(=O)O`, for which the growth was 100% (inactive).

With `Cc1cc(-c2ccc(N=Nc3c(S(=O)(=O)O)cc4cc(S(=O)(=O)O)cc(N)c4c3O)c(C)c2)ccc1N=Nc1cc(S(=O)(=O)O)c2ccccc2c1O`, the growth was 86.8% (inactive).

`CCCCCn1sc(=O)n(Cc2ccc(CNC(=O)OCc3ccc4cccc(O)c4n3)cc2)c1=O`: the growth was -42.3% (active).
